According to PubChem BioAssay (NCATS):
Results filed as inconclusive are left out. Calls of active or inactive are those of the source. Calls come from the whole dose curve; as a rule, active = well fitted curve in the direction sought with a large enough effect; inconclusive = small, poorly fitted or top-dose-only effect, or another doubt; inactive = no such curve, though single readings can be large; an effect the other way counts as inactive or inconclusive.

Key:
[1] = Cellular Toxicity (caspase-3) N2a (AID 665);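 note: compound exposure lasted 16 h at 37 °C before readout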
In short: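 Mouse N2a neuroblastoma cells, 1500 per well, treated 16 h at 37 °C in complete medium; caspase-3/7 activity by Caspase-Glo luminescence after 1 h. Normalized to DMSO and 10 uM staurosporine; AC50 from Hill fits.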

[2] = Cellular Toxicity (caspase-3) NIH 3T3 (AID 666);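 note: caspase signal read after 16 h compound exposure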
In short: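 Mouse NIH 3T3 fibroblasts (1000/well) treated 16 h at 37 C; caspase-3/7 activity measured by Caspase-Glo 3/7 luminescence after 20 min. Normalized to DMSO and 100 uM tamoxifen; AC50 from Hill fits.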

[3] = Cellular Toxicity (caspase-3) Renal Proximal Tubule (AID 667);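 note: cells exposed to compound for 16 hours at 37 °C before detection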
In short: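 Primary rat proximal tubule cells, 1000/well, 5 h plating at 37 °C, then compound 16 h at 37 °C. Caspase-Glo 3/7 reagent, 1 h RT, luminescence. Normalized to DMSO (basal) and 10 uM staurosporine (100%); Hill-fit AC50.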

[4] = biological target: Cytochrome P450 3A4 (Homo sapiens) (UniProt P08684); assay: qHTS Assay for Inhibitors and Substrates of Cytochrome P450 3A4 (AID 884); note: series mostly up to about 57 µM; nearly all actives have a fitted effect of over 50% in size
In short: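 20 nM human CYP3A4 with 25 uM Luciferin-PPXE (at KM) in 200 mM KPO4, preincubated 10 min with compound; NADPH regeneration started a 60 min RT reaction. Luciferin detected by luminescence, normalized to 57 uM ketoconazole as full inhibition.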

[5] = biological target: Guanine nucleotide-binding protein G(i) subunit alpha-1 (Homo sapiens) (UniProt P63096); assay: qHTS Assay for Inhibitors of RGS12 GoLoco Motif Activity (Green Fluorophore) (AID 879);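 note: negative values mean loss of peptide binding seen as reduced polarization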
In short: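 Fluorescence polarization assay: 50 nM Gαi1 with 10 nM FITC-labeled RGS12 GoLoco peptide in 10 mM Tris pH 7.5, 150 mM NaCl, 0.1 mM GDP, 0.05% NP40, 10 min at room temperature with compound.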

[6] = biological target: Cytochrome P450 3A4 (Homo sapiens) (UniProt P08684); assay: qHTS Assay for Activators of Cytochrome P450 3A4 (AID 885); note: nearly all actives have a fitted effect of over 65% in size
In short: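 Human CYP3A4 (20 nM) with Luciferin-PPXE at 25 uM (its KM) in 200 mM KPO4; 10 min compound preincubation, then NADPH regeneration and 60 min reaction at RT. Luciferin read by luminescence; normalized to 57 uM ketoconazole full inhibition.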

[7] = biological target: Cytochrome P450 2C9 (Homo sapiens) (UniProt P11712); assay: qHTS Assay for Inhibitors and Substrates of Cytochrome P450 2C9 (AID 883); note: nearly all actives have a fitted effect of over 60% in size
In short: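 Signal: luciferase luminescence reporting luciferin produced by CYP2C9. Conditions: 10nM enzyme, Luciferin-H 100uM at KM, 25mM KPO4, 37C, 60 min NADPH-driven reaction. Reference: 57uM sulphaphenazole as 100% inhibition.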

[8] = biological target: Cytochrome P450 2D6 (Homo sapiens) (UniProt P10635); assay: qHTS Assay for Inhibitors and Substrates of Cytochrome P450 2D6 (AID 891);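 note: luciferin methyl ether substrate demethylated by CYP2D6 with NADPH regeneration; nearly all actives have a fitted effect of over 60% in size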
In short: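 Human CYP2D6 (5 nM) with 30 uM Luciferin-ME EGE (at Km) in 100 mM KPO4, compound preincubated 10 min, then NADPH regeneration system for 60 min at room temperature. Luciferin read by luminescence; normalized to 1.43 uM quinidine.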

[9] = biological target: Cytochrome P450 2C19 (Homo sapiens) (UniProt P33261); assay: qHTS Assay for Inhibitors and Substrates of Cytochrome P450 2C19 (AID 899); note: nearly all actives have a fitted effect of over 60% in size
In short: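 Signal comes from luciferase acting on luciferin released by CYP2C19-mediated hydroxylation of Luciferin-H EGE, 10uM (KM). Assay mix: 5nM enzyme, 50mM KPO4; 60 min at 37C with NADPH regeneration. Data normalized against 57uM ketoconazole.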

Measured: Potency

Chain of Cytochrome P450 3A4 (Homo sapiens) (P08684 whole entry, looked up): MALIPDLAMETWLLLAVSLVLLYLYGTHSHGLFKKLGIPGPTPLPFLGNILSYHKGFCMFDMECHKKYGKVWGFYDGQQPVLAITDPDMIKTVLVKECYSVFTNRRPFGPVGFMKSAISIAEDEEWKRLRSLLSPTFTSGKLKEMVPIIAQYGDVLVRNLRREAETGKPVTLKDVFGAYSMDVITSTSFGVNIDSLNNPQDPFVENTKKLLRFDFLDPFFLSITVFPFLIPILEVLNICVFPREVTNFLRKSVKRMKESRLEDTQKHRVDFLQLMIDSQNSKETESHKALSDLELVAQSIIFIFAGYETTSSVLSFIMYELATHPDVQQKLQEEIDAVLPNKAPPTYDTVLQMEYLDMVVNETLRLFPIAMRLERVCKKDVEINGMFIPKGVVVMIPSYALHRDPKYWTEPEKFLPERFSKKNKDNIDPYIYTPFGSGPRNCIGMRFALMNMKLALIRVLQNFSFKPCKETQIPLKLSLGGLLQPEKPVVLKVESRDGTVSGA
Chain of Guanine nucleotide-binding protein G(i) subunit alpha-1 (Homo sapiens) (P63096 whole entry, looked up): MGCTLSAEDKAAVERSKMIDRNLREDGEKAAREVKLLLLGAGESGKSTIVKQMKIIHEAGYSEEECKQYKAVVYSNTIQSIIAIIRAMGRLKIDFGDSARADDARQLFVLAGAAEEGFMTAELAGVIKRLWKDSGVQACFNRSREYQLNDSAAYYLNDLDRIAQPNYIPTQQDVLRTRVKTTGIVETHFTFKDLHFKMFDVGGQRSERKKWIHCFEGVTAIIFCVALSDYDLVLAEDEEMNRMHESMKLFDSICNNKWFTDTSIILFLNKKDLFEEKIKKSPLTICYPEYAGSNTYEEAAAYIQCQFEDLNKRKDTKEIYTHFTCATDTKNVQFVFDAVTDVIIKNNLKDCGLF
Chain of Cytochrome P450 2C9 (Homo sapiens) (P11712 whole entry, looked up): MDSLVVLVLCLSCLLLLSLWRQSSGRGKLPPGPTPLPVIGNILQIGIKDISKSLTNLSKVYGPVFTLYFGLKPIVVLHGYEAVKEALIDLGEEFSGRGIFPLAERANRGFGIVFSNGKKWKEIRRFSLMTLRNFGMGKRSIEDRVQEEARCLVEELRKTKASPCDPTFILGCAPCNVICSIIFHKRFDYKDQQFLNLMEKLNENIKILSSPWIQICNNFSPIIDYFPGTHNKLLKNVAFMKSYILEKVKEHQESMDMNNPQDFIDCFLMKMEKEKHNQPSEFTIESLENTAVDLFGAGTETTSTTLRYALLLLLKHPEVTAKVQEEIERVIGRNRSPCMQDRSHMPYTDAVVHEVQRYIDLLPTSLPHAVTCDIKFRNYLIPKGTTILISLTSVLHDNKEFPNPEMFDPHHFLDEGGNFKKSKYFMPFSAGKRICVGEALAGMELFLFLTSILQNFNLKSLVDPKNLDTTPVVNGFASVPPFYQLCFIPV
Chain of Cytochrome P450 2D6 (Homo sapiens) (P10635 whole entry, looked up): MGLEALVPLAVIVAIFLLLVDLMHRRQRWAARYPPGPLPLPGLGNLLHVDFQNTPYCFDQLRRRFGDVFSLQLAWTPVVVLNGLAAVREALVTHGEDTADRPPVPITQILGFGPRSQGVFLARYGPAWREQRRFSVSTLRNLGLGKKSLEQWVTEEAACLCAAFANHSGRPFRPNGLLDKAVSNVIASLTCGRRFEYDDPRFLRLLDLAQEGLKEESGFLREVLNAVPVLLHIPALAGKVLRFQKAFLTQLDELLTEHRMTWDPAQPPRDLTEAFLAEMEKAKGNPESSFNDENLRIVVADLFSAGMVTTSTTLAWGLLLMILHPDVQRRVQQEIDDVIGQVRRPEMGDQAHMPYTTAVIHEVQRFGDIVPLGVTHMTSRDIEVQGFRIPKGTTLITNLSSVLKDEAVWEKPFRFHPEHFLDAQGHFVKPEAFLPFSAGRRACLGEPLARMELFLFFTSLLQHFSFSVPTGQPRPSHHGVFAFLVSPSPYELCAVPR
Chain of Cytochrome P450 2C19 (Homo sapiens) (P33261 whole entry, looked up): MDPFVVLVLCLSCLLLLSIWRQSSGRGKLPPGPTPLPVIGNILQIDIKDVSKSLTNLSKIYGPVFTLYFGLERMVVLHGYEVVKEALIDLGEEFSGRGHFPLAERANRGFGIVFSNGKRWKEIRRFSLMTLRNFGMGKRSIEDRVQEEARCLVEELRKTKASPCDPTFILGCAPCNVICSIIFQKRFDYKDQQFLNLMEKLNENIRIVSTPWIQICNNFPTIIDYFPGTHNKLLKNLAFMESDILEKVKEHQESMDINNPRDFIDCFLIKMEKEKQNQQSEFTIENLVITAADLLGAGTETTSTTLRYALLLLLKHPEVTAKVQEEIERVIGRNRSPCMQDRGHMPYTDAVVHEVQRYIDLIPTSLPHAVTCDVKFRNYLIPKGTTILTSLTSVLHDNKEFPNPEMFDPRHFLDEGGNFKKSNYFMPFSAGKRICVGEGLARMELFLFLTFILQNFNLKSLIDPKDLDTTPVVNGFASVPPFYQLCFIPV

CCOCCOC(C)=O
inactive: [1] | [2] | [3] | [4]

CCCCCCCCc1ccc(O)cc1
inactive: [1] | [2] | [3] | [4]

C#CCOC(=O)C1=CCCN(C)C1
inactive: [5]

Nc1ccc(Sc2ccc(N)cc2)cc1
inactive: [1] | [2] | [3]

COc1ccc(C(c2ccc(OC)cc2)C(Cl)(Cl)Cl)cc1
inactive: [1] | [2] | [3] | [4]

NC(N)=NOCCC(N)C(=O)O (stereo not given)
inactive: [5]

C=CC(=O)NCNC(=O)C=C
inactive: [1] | [2] | [3] | [4]

Cc1c(C(=O)c2cccc3ccccc23)c2cccc3c2n1[C@H](CN1CCOCC1)CO3
inactive: [5]

Nc1ccc(Cl)cc1
inactive: [1] | [2] | [3] | [4]

CCOP(=O)(NC(C)C)Oc1ccc(SC)c(C)c1 (stereo not given)
inactive: [1] | [2] | [3] | [6]

Clc1cnc(Oc2ccc(Oc3ncc(Cl)cc3Cl)cc2)c(Cl)c1
inactive: [5] | [7]

CCCCc1ccc(C(=O)O)nc1
not listed: [1] | [2] | [3]
inactive: all other assays above

S=C(NC1CCCCC1)N1CCC(c2cnc[nH]2)CC1
inactive: [5]

CC(C)(O)C(=O)Nc1ccc([N+](=O)[O-])c(C(F)(F)F)c1
inactive: [1] | [2] | [3] | [6]

O=[N+]([O-])c1c(Cl)c(Cl)cc(Cl)c1Cl
inactive: [1] | [2] | [3] | [4]

O=C(O)C(Cl)Cl
inactive: [1] | [2] | [3] | [4]

O=S(=O)(c1ccc(Cl)cc1)c1ccc(Cl)cc1
inactive: [1] | [2] | [3] | [6]
